# In PubChem BioAssay (NCATS):
# Records with an inconclusive call do not appear. Where a call stands in place of a potency, no number is given. Activity calls are given as the source filed them. Calls come from the whole dose curve; as a rule, active = well fitted curve in the direction sought with a large enough effect; inconclusive = small, poorly fitted or top-dose-only effect, or another doubt; inactive = no such curve, though single readings can be large; an effect the other way counts as inactive or inconclusive.
# Tests used:
# [1] = qHTS of pediatric cancer cell lines to identify multiple opportunities for drug repurposing: Primary screen for Rh41 cells (AID 1347108); note: nearly all actives have a fitted effect of over 70% in size; note: potency is the fitted concentration of half-maximal effect
# Summary of the method: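 Cells plated at 500-1,000/well in growth medium, compounds added after 5 h. MIPE tested at 11 points (from 0.78 nM), NPC at 8 points (from 0.59 nM). CellTiter-Glo luminescence after 48 h; concentration-response curves from primary screen.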
# [2] = biological target: N-terminal Xaa-Pro-Lys N-methyltransferase 1 (Homo sapiens) (UniProt Q9BV86); assay: qHTS Assay for Inhibitors of N-terminal methyltransferase 1 (NTMT1): LOPAC validation of the NTMT1 SAHH-coupled ThioGlo3 Assay (AID 1347143);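 note: SAH from peptide methylation measured as thiol fluorescence via SAHH coupling and ThioGlo3; nearly all actives have a fitted effect of over 70% in size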
# Sequence of N-terminal Xaa-Pro-Lys N-methyltransferase 1 (Homo sapiens) (Q9BV86 whole entry, looked up): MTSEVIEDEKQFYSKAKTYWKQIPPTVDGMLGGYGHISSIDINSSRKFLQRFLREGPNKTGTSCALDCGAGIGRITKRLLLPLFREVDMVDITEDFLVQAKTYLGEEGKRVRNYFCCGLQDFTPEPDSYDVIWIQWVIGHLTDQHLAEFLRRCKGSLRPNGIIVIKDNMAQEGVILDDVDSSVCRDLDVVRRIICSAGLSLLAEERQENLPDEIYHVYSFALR
# Summary of the method: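 NTMT1 125nM + cpds (various conc.), 1 min RT; add SAM 100uM/SAHH 10uM/ThioGlo3 15uM (addition mix). SAHH-coupled thiol detection, Ex340/Em450, t0 and 30 min RT; signal normalized to background. LOPAC 1280-cpd pilot.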
# [3] = qHTS of pediatric cancer cell lines to identify multiple opportunities for drug repurposing: Confirmatory screen for A673 cells (AID 1347110);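 note: cells exposed to compound for 48 h before the viability read; nearly all actives have a fitted effect of over 65% in size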; note: potency is the fitted concentration of half-maximal effect
# Summary of the method: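 Viability was read as ATP luminescence (CellTiter-Glo) after 48 h of compound exposure at 37 C in A673 cells seeded at 500-1,000/well. Titrations reached 46 uM final, with 11 points in the confirmatory screen. Concentration-response curves were fitted directly.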
# [4] = qHTS of pediatric cancer cell lines to identify multiple opportunities for drug repurposing: Confirmatory screen for BT-12 cells (AID 1347112); note: nearly all actives have a fitted effect of over 55% in size; note: potency is the fitted concentration of half-maximal effect
# Summary of the method: (§1)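 Cells (500-1,000/well) rested 5 h, then received compounds for 48 h; metabolically active cells were measured by CellTiter-Glo luminescence. Final concentrations spanned up to 46 µM (MIPE, 11-point) or 0.59 nM-46 µM (NPC, 8-point) in primary screens, 11-point in follow-ups.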
# [5] = qHTS of pediatric cancer cell lines to identify multiple opportunities for drug repurposing: Confirmatory screen for NB-EBc1 cells (AID 1347115);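 note: cells exposed to compound for 48 h before the viability read; nearly all actives have a fitted effect of over 45% in size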; note: potency is the fitted concentration of half-maximal effect
# Summary of the method: as §1
# [6] = qHTS of pediatric cancer cell lines to identify multiple opportunities for drug repurposing: Confirmatory screen for SJ-GBM2 cells (AID 1347116); note: nearly all actives have a fitted effect of over 60% in size; note: potency is the fitted concentration of half-maximal effect
# Summary of the method: (§2)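 Viability measured as metabolically active cells via CellTiter-Glo luminescence following 48 hours of compound exposure, 11-point dilutions in confirmatory testing. 500-1,000 cells/well plated 5 hours before dosing; controls were DMSO and 2.3 µM bortezomib.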
# [7] = qHTS of pediatric cancer cell lines to identify multiple opportunities for drug repurposing: Confirmatory screen for control Hh wild type fibroblast cells (AID 1347121); note: nearly all actives have a fitted effect of over 70% in size; note: potency is the fitted concentration of half-maximal effect
# Summary of the method: as §1
# [8] = qHTS of pediatric cancer cell lines to identify multiple opportunities for drug repurposing: Confirmatory screen for Rh18 cells (AID 1347125); note: nearly all actives have a fitted effect of over 55% in size; note: potency is the fitted concentration of half-maximal effect
# Summary of the method: as §1
# [9] = qHTS of pediatric cancer cell lines to identify multiple opportunities for drug repurposing: Confirmatory screen for Rh30 cells (AID 1347126); note: nearly all actives have a fitted effect of over 55% in size; note: potency is the fitted concentration of half-maximal effect
# Summary of the method: as §1
# [10] = qHTS of pediatric cancer cell lines to identify multiple opportunities for drug repurposing: Confirmatory screen for SK-N-SH cells (AID 1347129);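 note: cells exposed to compound for 48 h before viability read; nearly all actives have a fitted effect of over 60% in size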; note: potency is the fitted concentration of half-maximal effect
# Summary of the method: as §1
# [11] = qHTS of pediatric cancer cell lines to identify multiple opportunities for drug repurposing: Confirmatory screen for NB1643 cells (AID 1347109); note: nearly all actives have a fitted effect of over 45% in size; note: potency is the fitted concentration of half-maximal effect
# Summary of the method: as §1
# [12] = qHTS of pediatric cancer cell lines to identify multiple opportunities for drug repurposing: Confirmatory screen for SK-N-MC cells (AID 1347111);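 note: cells exposed to compound for 48 h before the readout; nearly all actives have a fitted effect of over 70% in size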; note: potency is the fitted concentration of half-maximal effect
# Summary of the method: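 Seed 500-1,000 cells/well; rest 5 h at 37 degrees C. Pin-transfer compounds, 11-point titration. Incubate 48 h. Add CellTiter-Glo, 15 min RT, read luminescence.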
# [13] = qHTS of pediatric cancer cell lines to identify multiple opportunities for drug repurposing: Confirmatory screen for BT-37 cells (AID 1347117); note: nearly all actives have a fitted effect of over 55% in size; note: potency is the fitted concentration of half-maximal effect
# Summary of the method: as §1
# [14] = qHTS of pediatric cancer cell lines to identify multiple opportunities for drug repurposing: Confirmatory screen for TC32 cells (AID 1347118);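 note: cells exposed to compound for 48 h before the read; nearly all actives have a fitted effect of over 65% in size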; note: potency is the fitted concentration of half-maximal effect
# Summary of the method: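 TC32 cells, 500-1,000/well in growth medium, compound-treated 48 h at 37 °C; viability from CellTiter-Glo luminescence. Primary screen: MIPE 11-point (0.78 nM–46 µM final), NPC 8-point (0.59 nM–46 µM final); confirmatory at 11-point dilutions.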
# [15] = qHTS of pediatric cancer cell lines to identify multiple opportunities for drug repurposing: Confirmatory screen for MG 63 (6-TG R) cells (AID 1347119); note: nearly all actives have a fitted effect of over 55% in size; note: potency is the fitted concentration of half-maximal effect
# Summary of the method: as §1
# [16] = qHTS of pediatric cancer cell lines to identify multiple opportunities for drug repurposing: Confirmatory screen for LAN-5 cells (AID 1347113); note: nearly all actives have a fitted effect of over 65% in size; note: potency is the fitted concentration of half-maximal effect
# Summary of the method: as §1
# [17] = qHTS of pediatric cancer cell lines to identify multiple opportunities for drug repurposing: Confirmatory screen for DAOY cells (AID 1347114); note: nearly all actives have a fitted effect of over 65% in size; note: potency is the fitted concentration of half-maximal effect
# Summary of the method: as §2
# [18] = qHTS of pediatric cancer cell lines to identify multiple opportunities for drug repurposing: Confirmatory screen for U-2 OS cells (AID 1347122); note: nearly all actives have a fitted effect of over 65% in size; note: potency is the fitted concentration of half-maximal effect
# Summary of the method: as §1
# [19] = qHTS of pediatric cancer cell lines to identify multiple opportunities for drug repurposing: Confirmatory screen for Rh41 cells (AID 1347123); note: nearly all actives have a fitted effect of over 60% in size; note: potency is the fitted concentration of half-maximal effect
# Summary of the method: as §1
# [20] = qHTS of pediatric cancer cell lines to identify multiple opportunities for drug repurposing: Confirmatory screen for OHS-50 cells (AID 1347128); note: potency is the fitted concentration of half-maximal effect
# Summary of the method: as §1
SMILES,Potency [1],Potency [2],Potency [3],Potency [4],Potency [5],Potency [6],Potency [7],Potency [8],Potency [9],Potency [10],Potency [11],Potency [12],Potency [13],Potency [14],Potency [15],Potency [16],Potency [17],Potency [18],Potency [19],Potency [20]
CCN(CC)CCOC(=O)c1ccc(N)cc1,inactive,inactive,–,–,–,–,–,–,–,–,–,–,–,–,–,–,–,–,–,–
CO[C@H]1C[C@@H]2CC[C@@H](C)[C@@](O)(O2)C(=O)C(=O)N2CCCC[C@@H]2C(=O)O[C@H]([C@H](C)C[C@@H]2CC[C@H](OCCO)[C@H](OC)C2)CC(=O)[C@H](C)C=C(C)[C@@H](O)[C@@H](OC)C(=O)[C@H](C)C[C@H](C)C=CC=CC=C1C,1180 nM (active),–,inactive,inactive,inactive,inactive,inactive,inactive,inactive,inactive,–,–,–,–,–,–,–,–,–,–
CC(=O)CCCCn1c(=O)c2c(ncn2C)n(C)c1=O,inactive,inactive,–,–,–,–,–,–,–,–,–,–,–,–,–,–,–,–,–,–
O=C(O)CCC1CCC(c2cc(F)ccc2F)(S(=O)(=O)c2ccc(Cl)cc2)CC1 (stereo not drawn),5900 nM (active),–,–,26100 nM (active),inactive,inactive,inactive,29300 nM (active),–,inactive,inactive,20800 nM (active),16500 nM (active),20800 nM (active),inactive,–,–,–,–,–
CC(=O)Nc1ccc([C@H](C)C(=O)Nc2ncc(C(C)C)s2)cc1,7430 nM (active),–,2610 nM (active),3690 nM (active),inactive,–,inactive,–,2080 nM (active),6620 nM (active),–,8270 nM (active),4140 nM (active),7370 nM (active),–,3690 nM (active),4650 nM (active),1470 nM (active),9270 nM (active),7370 nM (active)
N[C@@]1(C(=O)O)CS(=O)(=O)[C@H]2[C@H](C(=O)O)[C@H]21,inactive,–,inactive,–,inactive,–,inactive,inactive,inactive,inactive,–,46.5 nM (active),737 nM (active),52.2 nM (active),13100 nM (active),–,inactive,inactive,inactive,928 nM (active)
COc1ccc(-c2nc(N3CCOCC3)c3sc(CN(C)c4ncc(C(=O)NO)cn4)cc3n2)cn1,29.6 nM (active),–,1650 nM (active),1850 nM (active),–,–,–,1170 nM (active),4140 nM (active),5900 nM (active),928 nM (active),–,–,–,928 nM (active),465 nM (active),1040 nM (active),522 nM (active),414 nM (active),–
CC(=O)O[C@]1(C(C)=O)CC[C@H]2[C@@H]3C=C(Cl)C4=CC(=O)[C@@H]5C[C@@H]5[C@]4(C)[C@H]3CC[C@@]21C,18800 nM (active),inactive,–,–,–,–,–,–,–,–,–,–,–,–,–,–,–,–,–,–
OC[C@H]1O[C@@H](n2cnc3c2NC=NC[C@@H]3O)C[C@H]1O,inactive,–,1040 nM (active),inactive,inactive,–,inactive,inactive,inactive,inactive,–,8270 nM (active),–,8270 nM (active),inactive,inactive,inactive,inactive,inactive,inactive
CO[C@H]1C=CC=C(C)C(=O)NC2=CC(=O)C(NCCN(C)C)=C(C[C@@H](C)C[C@H](OC)[C@@H](O)[C@@H](C)C=C(C)[C@@H]1OC(N)=O)C2=O,590 nM (active),–,16500 nM (active),–,–,inactive,inactive,1850 nM (active),3290 nM (active),–,–,827 nM (active),1170 nM (active),–,inactive,inactive,18500 nM (active),–,7370 nM (active),inactive
CO[C@H]1C(=O)[C@]2(C)[C@@H](OC)C[C@H]3OC[C@@]3(OC(C)=O)[C@H]2[C@H](OC(=O)c2ccccc2)[C@]2(O)C[C@H](OC(=O)[C@H](O)[C@@H](NC(=O)OC(C)(C)C)c3ccccc3)C(C)=C1C2(C)C,1 nM (active),–,5.9 nM (active),–,inactive,inactive,inactive,–,inactive,–,–,3.3 nM (active),–,3.3 nM (active),8.3 nM (active),inactive,–,18.5 nM (active),16.5 nM (active),16.5 nM (active)
O=C1c2ccccc2-[n+]2ccc3c([nH]c4ccccc43)c21,2960 nM (active),–,2930 nM (active),2930 nM (active),2610 nM (active),2610 nM (active),7370 nM (active),2330 nM (active),2930 nM (active),inactive,2080 nM (active),–,1040 nM (active),1310 nM (active),3290 nM (active),827 nM (active),1850 nM (active),1170 nM (active),2080 nM (active),1650 nM (active)
CC1(C)CCC(CN2CCN(c3ccc(C(=O)NS(=O)(=O)c4ccc(NCC5CCOCC5)c([N+](=O)[O-])c4)c(Oc4cnc5[nH]ccc5c4)c3)CC2)=C(c2ccc(Cl)cc2)C1,18700 nM (active),–,–,inactive,–,inactive,inactive,–,inactive,–,261 nM (active),18500 nM (active),inactive,inactive,inactive,5850 nM (active),inactive,–,–,–
Nc1ncnc2c1ncn2[C@@H]1O[C@@H](CO)[C@H](O)[C@H]1O,inactive,–,inactive,inactive,inactive,inactive,–,inactive,inactive,inactive,–,inactive,inactive,inactive,inactive,inactive,inactive,inactive,inactive,inactive
